# Cycloheximide cs – counter-screen hit for Shiga toxin inhibitors, cycloheximide | cell reporter, cycloheximide protein synthesis inhibition counterscreen | max response, % | 300,000 compounds, 12% hits; in the data active = max response mostly above about 13%, no sharp cut-off; inactive = mostly below about 14%; also: read at 38.3 µM for the half of the compounds with a filed dose
# Pf growth 48h – inhibits P. falciparum growth in the first generation, 48 h | P. falciparum luciferase growth in erythrocytes, 48 h | Potency, µM (highest dose often 28.7 µM), hits mostly inhibitors | 310,000 compounds, 5.9% hits | AID 504832
#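 In quantitative HTS format, infected erythrocytes bearing luciferase-reporter parasites were treated for a single generation at 37 C. Luminescence after adding detection reagent served as the growth measure.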
# Shiga toxin inh – blocks Shiga toxin action in Vero cells. Vero cells, Shiga toxin protein synthesis inhibition reporter. AID 2315. 290,000 compounds, 9.2% hits. inhibition, % at 38.7 µM; in the data active = inhibition mostly above about 28%, no sharp cut-off; inactive = mostly below about 43%
# Giardia FBPA inh – inhibitors of Giardia lamblia fructose-1,6-bisphosphate aldolase | A8B2U2 | purified Giardia FBPA | Potency, µM (titrated, usually from 59.6 µM), most hits filed as inhibitors | 290,000 compounds, 0.71% hits; also: nearly all actives have a fitted effect of over 55% in size
# Target sequence (A8B2U2 whole entry, looked up): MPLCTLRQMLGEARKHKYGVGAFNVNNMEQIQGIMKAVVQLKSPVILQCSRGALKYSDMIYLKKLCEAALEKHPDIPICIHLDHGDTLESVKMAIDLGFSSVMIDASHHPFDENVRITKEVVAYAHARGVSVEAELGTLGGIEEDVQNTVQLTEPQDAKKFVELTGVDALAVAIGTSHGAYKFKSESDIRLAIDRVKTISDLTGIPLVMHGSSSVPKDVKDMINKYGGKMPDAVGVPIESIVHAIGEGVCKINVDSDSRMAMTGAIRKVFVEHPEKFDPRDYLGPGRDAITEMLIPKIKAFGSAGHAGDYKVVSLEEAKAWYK
#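 Giardia FBPA (40 nM reagent) was preincubated 10 min at RT with compound (up to 57.5 uM final), then substrate plus GAPDH/TPI/NAD/arsenate coupling system with diaphorase/resazurin was added; resorufin fluorescence (525/598 nm) was read after 20 min.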
# Pf growth 96h – P. falciparum growth inhibition at 96 hour, primary screen for plastid delayed-death inhibitors | P. falciparum luciferase reporter growth, 96 h | Potency, µM (top dose mostly 28.7 µM), usual class: inhibitors | 320,000 compounds, 6.9% hits
#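 Erythrocytes infected with luciferase-expressing P. falciparum were dispensed at 2% hematocrit and 0.05% parasitemia (final), then incubated with compounds 96 hours at 37 C in 5% CO2. Luminescence after detection reagent addition reported growth.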
# NS1 function inh – blocks influenza NS1 protein function | Potency, µM (doses to about 46.1 µM) | 270,000 compounds, 0.4% hits; calls by dose curve; also: actives are rising curves; nearly all actives have a fitted effect of over 50% in size
#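 A cell-based growth assay was used: compounds that relieve NS1-induced slow growth of budding yeast raise OD600. Assay medium was yeast nitrogen base with ammonium sulphate and -URA supplement, pH 6.0, with 2% galactose.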
# Numbers stand for hits; n = inactive; u = inconclusive; x = not tested or not shown; [ ] = another dose, or the depositor's remark. Only some compounds are listed: those with a hit (about 21% of all), similar ones and a draw of the others. Unless noted, calls follow the shape of the dose curve; as a rule, active = well fitted curve in the direction sought with a large enough effect; inconclusive = small, poorly fitted or top-dose-only effect, or another doubt; inactive = no such curve, though single readings can be large; an effect the other way counts as inactive or inconclusive.
SMILES,Cycloheximide cs,Pf growth 48h,Shiga toxin inh,Giardia FBPA inh,Pf growth 96h,NS1 function inh
CCCn1c(=O)c(C(=O)NNS(=O)(=O)c2ccc(Cl)cc2)c(O)c2ccccc21,n,n,n,u,n,n
CC1CN=C(Nc2ccc(F)c(Cl)c2)S1 (configuration not stated),n,n,77.0,n,n,n
COc1ccccc1NS(=O)(=O)c1cccc(C(=O)NCC(c2ccco2)N2CCCC2)c1 (configuration not stated),x,12µM,x,x,15µM,x
CCCC[C@@H]1C[C@H]1C(NC(=O)Cc1ccccc1)c1ccc(Cl)cc1 (some centres not stated),x,x,x,n,x,x
CCNc1nc(NC(C)CC)nc(Oc2ccc(=O)[nH]n2)n1 (configuration not stated),n,n,n,n,x,n
COc1ccc(C(CNC(=O)c2cccc(S(=O)(=O)Nc3ccc(C)cc3)c2)N2CCCCC2)cc1 (configuration not stated),x,8.3µM,x,x,9.3µM,x
CC1CCc2c(sc(NC(=O)C3CCCO3)c2C#N)C1 (configuration not stated),37,n,107,n,n,x
CCCC/C=C/[C@H](c1ccccc1)[C@H](CO)Cc1ccc2ccccc2c1,n,x,n,n,x,x
CC(=O)c1cccc(CN2CCCCC2C(=O)Nc2ccc(Oc3ccccc3)nc2)c1 (configuration not stated),n,u,n,x,n,n
Cc1cccc(OCc2nc(C#N)c(N3CC(C)CC(C)C3)o2)c1 (configuration not stated),n,x,n,n,13µM,n
C=CCN1C(=O)C(Cc2ccc(F)cc2)S/C1=N/N=C/c1ccco1 (configuration not stated),n,n,n,n,u,n
COc1cc(C(=O)N2CCN(S(=O)(=O)c3ccc(C)cc3C)CC2)ccc1OCC(=O)N1CCOCC1,x,u,x,x,n,x
Cn1c(O)c(/C=C2\C=Nc3ccccc32)c(=O)n(C)c1=O,n,n,n,n,n,n
O=C(O)Cc1ccc(C(=O)c2ccc(Cl)cc2)s1,n,x,n,n,n,n
Cc1ccc(NC(=O)c2ccccn2)c(Br)c1,52,n,89,n,n,x
COc1ccc(C)cc1N(CC(=O)NCCSCc1cccc(Cl)c1)S(C)(=O)=O,n,n,x,n,12µM,n
O=C(Cn1cc(C(F)(F)F)ccc1=O)N1CCc2ccccc2C1,x,n,x,x,n,x
Cc1ccc(N2C(=O)N(CC(=O)Nc3ccc(C)c(C)c3[N+](=O)[O-])C(=O)C2C)cc1 (configuration not stated),n,n,n,n,n,x
CCCn1c(NC(=O)c2ccc(C)cc2)nc2ccccc21,16.7,u,41.8,n,u,n
O=C(c1ccc(Cl)cc1)N1CCN(C(=O)C2CCCCC2)CC1,n,n,n,x,5.9µM,n
COC(=O)NC(c1ccc(F)cc1)C(C(C)=O)C(=O)OC (configuration not stated),x,x,x,n[12.9 µM],x,x
CCOC(=O)C1CCN(c2cc(=O)n(-c3ccccc3Cl)c(=O)[nH]2)CC1,n,1.9µM,n,n,n,n
O=c1c(=Nc2ccccc2O)c(=O)c2ccccc12,21,n,108,u,n,n
COCCn1c(N)c(N(Cc2ccccc2)C(=O)C2CCCC2)c(=O)[nH]c1=O,n,n,n,n,n,x
Cc1ccc(OCCC(=O)OCC(=O)NC(=O)NC2CCCC2)cc1,x,n,x,x,n,x
CCOC(=O)C1CCN(Cc2cc(Cl)c3ccccc3c2O)CC1,12,1.2µM,n,u,1.2µM,n
